Out of some 5,500 compounds screened, about 2,000 (36%) were called active. Not shown: some 18% with an inconclusive outcome. Rule as the data show it: active = normalized growth mostly below about 0.91 (no sharp cut-off); inconclusive = no clear call, values can overlap the other calls; inactive = mostly above about 0.92. The list shows a part of the results.
Test: chemical genetic growth profiling, strain panel (AID 1159580);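 also: tested at 20 µM; growth read once vehicle control cultures reached saturation at 30 °C; 1 = growth at the plate median or of vehicle wells; lower values mean less growth of the strain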
Settings: growth OD

Measured: normalized growth

CN[C@@H]1[C@@H](O[C@H]2O[C@H](CO)[C@@H](N)[C@H](O)[C@H]2O)O[C@H]2C[C@@H](N)[C@H](O[C@H]3[C@H](O)[C@@H](O)[C@H](N)C[C@@H]3N)O[C@@H]2[C@@H]1O
inactive: S. cerevisiae deletion strains, locus YKL009W, strain mrt4, active compounds read low 0.996 | S. cerevisiae deletion strains, locus YKL068W, active compounds read low 1.01 | S. cerevisiae deletion strains, locus YKL085W, strain MDH1 (second series), active compounds read low 0.982 | S. cerevisiae deletion strains, locus YKL085W, strain MDH1, active compounds read low 0.982 | S. cerevisiae deletion strains, locus YKL160W, strain elf1, active compounds read low 1.01 | S. cerevisiae deletion strains, locus YKL190W, strain CNB1, active compounds read low 1 | S. cerevisiae deletion strains, locus YKR001C, strain vps1, active compounds read low 0.989 | S. cerevisiae deletion strains, locus YKR026C, strain gcn3, active compounds read low 1 | S. cerevisiae deletion strains, locus YKR091W, strain srl3, active compounds read low 1 | S. cerevisiae deletion strains, locus YLL001W, strain dnm1, active compounds read low 1.02 | S. cerevisiae deletion strains, locus YLL026W, active compounds read low 1.01 | S. cerevisiae deletion strains, locus YLL041C, strain sdh2, active compounds read low 0.997 | S. cerevisiae deletion strains, locus YLR027C, strain aat2, active compounds read low 1.01 | S. cerevisiae deletion strains, locus YLR039C, strain RIC1, active compounds read low 1.07 | S. cerevisiae deletion strains, locus YLR058C, strain SHM2, active compounds read low 1.01 | S. cerevisiae deletion strains, locus YLR102C, strain apc9, active compounds read low 1.01 | S. cerevisiae deletion strains, locus YLR113W, strain HOG1, active compounds read low 0.939 | S. cerevisiae deletion strains, locus YLR221C, strain rsa3, active compounds read low 1 | S. cerevisiae deletion strains, locus YLR258W, strain gsy2, active compounds read low 1 | S. cerevisiae deletion strains, locus YLR262C, strain YPT6 (second series), active compounds read low 1 | S. cerevisiae deletion strains, locus YLR262C, strain YPT6, active compounds read low 1.05 | S. cerevisiae deletion strains, locus YLR268W, strain sec22, active compounds read low 0.981 | S. cerevisiae deletion strains, locus YLR320W, strain mms22, active compounds read low 0.991 | S. cerevisiae deletion strains, locus YLR330W, strain CHS5, active compounds read low 1.01 | S. cerevisiae deletion strains, locus YLR342W, strain FKS1 (second series), active compounds read low 1.07 | S. cerevisiae deletion strains, locus YLR342W, strain FKS1, active compounds read low 1.02 | S. cerevisiae deletion strains, locus YLR357W, strain rsc2, active compounds read low 0.996 | S. cerevisiae deletion strains, locus YLR370C, strain arc18, active compounds read low 1.01 | S. cerevisiae deletion strains, locus YLR371W, strain rom2, active compounds read low 1.01 | S. cerevisiae deletion strains, locus YLR384C, strain iki3, active compounds read low 1 | S. cerevisiae deletion strains, locus YLR418C, strain cdc73, active compounds read low 0.99 | S. cerevisiae deletion strains, locus YML016C, strain PPZ1, active compounds read low 1 | S. cerevisiae deletion strains, locus YML032C, strain rad52, active compounds read low 1.01 | S. cerevisiae deletion strains, locus YML120C, strain ndi1, active compounds read low 1 | S. cerevisiae deletion strains, locus YML124C, strain tub3, active compounds read low 0.995 | S. cerevisiae deletion strains, locus YMR058W, strain fet3, active compounds read low 1.02 | S. cerevisiae deletion strains, locus YMR078C, strain ctf18, active compounds read low 1.02 | S. cerevisiae deletion strains, locus YMR125W, strain sto1, active compounds read low 0.988 | S. cerevisiae deletion strains, locus YMR129W, active compounds read low 0.986 | S. cerevisiae deletion strains, locus YMR205C, strain PFK2, active compounds read low 1.02 | S. cerevisiae deletion strains, locus YMR223W, strain ubp8, active compounds read low 0.913 | S. cerevisiae deletion strains, locus YMR231W, strain pep5, active compounds read low 1.01 | S. cerevisiae deletion strains, locus YMR263W, strain SAP30, active compounds read low 0.991 | S. cerevisiae deletion strains, locus YMR307W, strain GAS1, active compounds read low 1.03 | S. cerevisiae deletion strains, locus YNL067W, strain RPL9B, active compounds read low 0.988 | S. cerevisiae deletion strains, locus YNL071W, strain lat1, active compounds read low 0.995 | S. cerevisiae deletion strains, locus YNL128W, strain TEP1, active compounds read low 1.03 | S. cerevisiae deletion strains, locus YNL153C, strain GIM3, active compounds read low 0.98 | S. cerevisiae deletion strains, locus YNL183C, strain NPR1, active compounds read low 0.916 | S. cerevisiae deletion strains, locus YNL209W, strain ssb2, active compounds read low 0.996 | S. cerevisiae deletion strains, locus YNL233W, strain BNI4, active compounds read low 1 | S. cerevisiae deletion strains, locus YNL248C, strain rpa49, active compounds read low 0.999 | S. cerevisiae deletion strains, locus YNL250W, strain rad50, active compounds read low 1.01 | S. cerevisiae deletion strains, locus YNL271C, strain bni1, active compounds read low 0.997 | S. cerevisiae deletion strains, locus YNL298W, strain CLA4, active compounds read low 1.01 | S. cerevisiae deletion strains, locus YNL307C, strain MCK1, active compounds read low 1.02 | S. cerevisiae deletion strains, locus YNL322C, strain KRE1 (second series), active compounds read low 1 | S. cerevisiae deletion strains, locus YNL322C, strain KRE1, active compounds read low 1.01 | S. cerevisiae deletion strains, locus YNR049C, strain mso1, active compounds read low 0.999 | S. cerevisiae deletion strains, locus YNR052C, strain pop2, active compounds read low 0.996 | S. cerevisiae deletion strains, locus YOL006C, strain TOP1, active compounds read low 1 | S. cerevisiae deletion strains, locus YOL012C, strain htz1 0.612 | S. cerevisiae deletion strains, locus YOL147C, strain pex11, active compounds read low 1 | S. cerevisiae deletion strains, locus YOR001W, strain rrp6, active compounds read low 1 | S. cerevisiae deletion strains, locus YOR061W, strain CKA2, active compounds read low 1.01 | S. cerevisiae deletion strains, locus YOR069W, strain VPS5, active compounds read low 1 | S. cerevisiae deletion strains, locus YOR070C, strain gyp1, active compounds read low 1 | S. cerevisiae deletion strains, locus YOR080W, strain dia2, active compounds read low 1.01 | S. cerevisiae deletion strains, locus YOR083W, strain WHI5, active compounds read low 1.01 | S. cerevisiae deletion strains, locus YOR106W, strain vam3, active compounds read low 1.01 | S. cerevisiae deletion strains, locus YOR136W, strain idh2, active compounds read low 1.01 | S. cerevisiae deletion strains, locus YOR144C, strain elg1, active compounds read low 1 | S. cerevisiae deletion strains, locus YOR184W, strain ser1, active compounds read low 1.03 | S. cerevisiae deletion strains, locus YOR231W, strain MKK1, active compounds read low 0.951 | S. cerevisiae deletion strains, locus YOR265W, strain rbl2, active compounds read low 1.01 | S. cerevisiae deletion strains, locus YOR270C, strain vph1, active compounds read low 1.2 | S. cerevisiae deletion strains, locus YOR290C, strain snf2, active compounds read low 0.991 | S. cerevisiae deletion strains, locus YOR316C, strain cot1, active compounds read low 1.01 | S. cerevisiae deletion strains, locus YPL051W, strain arl3, active compounds read low 1.02 | S. cerevisiae deletion strains, locus YPL055C, strain LGE1, active compounds read low 0.984 | S. cerevisiae deletion strains, locus YPL078C, strain atp4, active compounds read low 1.03 | S. cerevisiae deletion strains, locus YPL106C, strain sse1, active compounds read low 0.975 | S. cerevisiae deletion strains, locus YPL240C, strain hsp82, active compounds read low 0.995 | S. cerevisiae deletion strains, locus YPL241C, strain CIN2, active compounds read low 1 | S. cerevisiae deletion strains, locus YPL256C, strain CLN2, active compounds read low 1.02 | S. cerevisiae deletion strains, locus YPR119W, strain clb2, active compounds read low 1.01 | S. cerevisiae deletion strains, locus YPR141C, strain kar3, active compounds read low 1 | S. cerevisiae deletion strains, locus YPR163C, strain tif3, active compounds read low 1 | S. cerevisiae deletion strains, locus YPR167C, strain met16, active compounds read low 0.991 | S. cerevisiae deletion strains, strain wtn01, active compounds read low 0.988 | S. cerevisiae strains, strain wild type, active compounds read low 1.02

Reference: PubChem BioAssay AID1159580 (chemical genetic matrix, 2015)
